Screens as filed in PubChem.
A selection: hits, their analogues and other compounds. The true share with any hit is near 5.7%.
JMJD2E inh = blocks human JMJD2E demethylase activity; JMJD2E catalytic domain, FDH-coupled NADH fluorescence (FDH is formaldehyde dehydrogenase); Potency, µM (series often up to 57.1 µM), usual class: inhibitors; 230,000 tested, 1.6% active; active = well fitted inhibition curve with a large enough effect, not every such curve was filed as active; inconclusive = small, poorly fitted or top-dose-only effect, or another doubt; inactive = no such curve, though single readings can be large or run the other way; also: nearly all actives have a fitted effect of over 50% in size
Target sequence (B2RXH2 1-337 limits assumed): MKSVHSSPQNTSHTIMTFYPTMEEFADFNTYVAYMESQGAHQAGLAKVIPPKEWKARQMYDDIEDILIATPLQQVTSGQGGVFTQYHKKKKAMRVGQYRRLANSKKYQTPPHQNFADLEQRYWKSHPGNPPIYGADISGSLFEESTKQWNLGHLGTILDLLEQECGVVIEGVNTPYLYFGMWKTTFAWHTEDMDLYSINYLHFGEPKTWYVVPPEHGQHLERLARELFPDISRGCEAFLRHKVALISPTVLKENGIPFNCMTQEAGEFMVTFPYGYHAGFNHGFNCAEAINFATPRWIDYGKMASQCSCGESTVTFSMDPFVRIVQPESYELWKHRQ
BAZ2B inh = inhibitors of human BAZ2B bromodomain; Q9UIF8; AlphaScreen BAZ2B-H3K14Ac peptide displacement; Potency, µM (doses to about 114 µM), usual class: inhibitors; 360,000 tested, 4.4% active; AID 504333; also: nearly all actives have a fitted effect of over 60% in size
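Protein-peptide AlphaScreen: BAZ2B 50 nM, b-H3K14Ac 50 nM, 1x PBS pH 7.4 + 0.01% Tween-20. Preincubation 30 min RT; cpd 30 min RT (top 110 uM); beads 20 min RT, light-protected.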
PI5P4Ka inh = inhibitors of human PI5P4K alpha; PI5P4Kalpha enzyme, ADP-Glo luminescence, 60 min; stronger effect = lower value; max response, %; 330,000 tested, 1.2% active; active = max response of -50% or lower; inconclusive = between -30% and -50%; inactive = -30% or higher; also: value at the top dose of about 77 µM
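Enzyme plus substrate dispensed, test compounds pinned in, then ATP (5 microM final) added. After 60 min at RT, ADP-Glo reagent 1 for 45 min and reagent 2 for 30 min preceded luminescence imaging.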
HP1b binding inh = HP1-beta chromodomain-methylated histone interaction inhibition; AlphaScreen HP1-beta / biotin-H3K9me3 peptide binding; Potency, µM (series often up to 114 µM), most hits filed as inhibitors; 390,000 tested, 0.56% active; also: nearly all actives have a fitted effect of over 70% in size
Target sequence (P83916 whole entry, looked up): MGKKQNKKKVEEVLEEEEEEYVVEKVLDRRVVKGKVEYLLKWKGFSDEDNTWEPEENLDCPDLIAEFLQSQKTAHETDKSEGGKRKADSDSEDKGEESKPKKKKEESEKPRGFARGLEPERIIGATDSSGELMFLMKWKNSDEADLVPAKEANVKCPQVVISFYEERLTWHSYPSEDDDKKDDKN
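AlphaScreen: HP1-beta (50 nM) preformed 30 min with biotin-H3(1-18)K9me3 peptide (50 nM) in PBS pH 7.4, 0.01% Tween-20. Compound added for 30 min at RT, then streptavidin donor/nickel chelate acceptor beads (10 ug/mL) for 30 min.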
L3MBTL1 block = blocks human L3MBTL1; 230,000 tested, 0.66% active; Q9Y468; AlphaScreen L3MBTL1–H3K9me1 peptide binding; Potency, µM (highest dose often 57.1 µM), hits mostly inhibitors; also: nearly all actives have a fitted effect of over 60% in size
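Displacement of a biotinylated histone H3(1-15) peptide monomethylated at Lys9 (75 nM) from L3MBTL1 (50 nM) was measured by AlphaScreen after a 30 min room-temperature compound incubation; cefsulodin titration served as intraplate control.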
JMJD2A Tudor inh = JMJD2A Tudor domain (human) inhibition. 390,000 tested, 4.4% active. Potency, µM (doses to about 114 µM), usual class: inhibitors. O75164. AlphaScreen JMJD2A-Tudor / H3K4me3 peptide binding. AID 504339; also: nearly all actives have a fitted effect of over 50% in size
A number is an active result; i = inactive; ? = inconclusive; nt = not tested or not shown; [ ] = remark or other dose. Unless noted, calls follow the shape of the dose curve; as a rule, active = well fitted inhibition curve with a large enough effect; inconclusive = small, poorly fitted or top-dose-only effect; inactive = no such curve, though single readings can be large or run the other way.

SMILES | JMJD2E inh | BAZ2B inh | PI5P4Ka inh | HP1b binding inh | L3MBTL1 block | JMJD2A Tudor inh
CCCCn1cnc2c(c(-c3ccccc3)c(-c3ccccc3)n2Cc2ccco2)c1=N | i | ? | i | i | i | i
CCCCC(=O)NC(=S)NNC(=O)CCc1ccccc1 | ? | i | i | i | nt | i
COc1cc(N=c2ssnc2Cl)cc(OC)c1 | 20µM | 45µM | -79 | i | i[11.4 µM] | 28µM
CC(=O)c1ccc(NC(=S)NNC(=O)c2ccccc2[N+](=O)[O-])cc1 | i | 50µM | i | i | i[11.4 µM] | i
Cc1ccc(C(=O)NCC(c2ccc(Cl)cc2)N2CCCCC2)cc1 (stereo unspecified) | nt | i | nt | i | nt | i
CCOC(=O)Cc1csc(N/N=C/c2ccccc2)n1 | i | i | i | i | i | i
Cc1cc(C)c2c(c1)-c1c(ssc1=S)C(C)(C)N2C(=O)CSc1nncn1C | i | 50µM | i | ? | ? | ?
O=C(CCCN1C(=O)/C(=C/c2ccccc2)SC1=S)NCCCn1ccnc1 | nt | 45µM | i | i | nt | ?
CCCCN(CC)CCCNC(=O)c1ccc2c(c1)NC(=O)CN2C | nt | i | nt | i | nt | i
C/C(=N\Nc1nc2c(s1)CCCC2)c1ccccc1 | ? | 45µM | i | ? | nt | ?
COc1ccc(N=C2NN=C(c3c(C)[nH]c4ccccc34)CS2)cc1 | ? | 40µM | i | ? | i | ?
CC1CC(=O)Nc2ccccc2N1S(=O)(=O)c1ccccc1 (stereo unspecified) | i | i | i | i | i | 17.8µM
C=CCn1c(=O)/c(=C/c2ccc(C)o2)s/c1=C(/C#N)C(=O)c1ccccc1 | i | 11.2µM | i | ? | ? | i
Cc1ccc(C(=O)OCc2nnc(-c3ccccc3)o2)o1 | i | i | i | i | nt | 89µM
Cc1ccc(NC(=O)Cc2ccc(-n3c(C)nc4cccnc43)cc2)cc1C | nt | ? | nt | i | nt | i
CCN(CC)C(=O)CSc1nc(-c2ccc(C)cc2)nc2c1Cc1c(CO)cnc(C)c1O2 | nt | 44.7µM | nt | i | nt | ?
Cc1cccc(N2CCN(c3ccc(N4C(=O)CCCC4=O)cc3[N+](=O)[O-])CC2C)c1 (stereo unspecified) | i | 28µM | i | ? | i | ?
Fc1cccc(CN2CCSCC2)c1 | nt | 50µM | i | ? | i | 20µM
N#Cc1c(-n2cccc2)cccc1-n1cccc1 | i | 50µM | nt | i | i | ?
Cc1ccccc1Nc1c(-c2cccnc2)nc2cccc(C)n12 | ? | ? | i | i | nt | i
COC(=O)c1ccc(Cn2cc([N+](=O)[O-])cn2)cc1 | i | i | i | i | i | i
CCOC(=O)c1ccc(S(=O)(=O)Nc2nc3cc(S(=O)(=O)NC4=NCCCCC4)ccc3s2)cc1 | i | nt | -54 | i | i | 89µM
CC(=O)c1cc(Cl)ccc1OCc1cccc(S(=O)(=O)N2CCOCC2)c1 | nt | i | i | i | i | i
CCc1ccc(/C=C2\SC(=S)N(CCC(=O)NCCCN3CCOCC3)C2=O)cc1 | nt | 35µM | i | i | nt | ?
O=C(NCCc1ccc(F)cc1)C(=O)NCC(c1ccc2c(c1)OCO2)N1CCOCC1 (stereo unspecified) | nt | i | nt | i | nt | i
SMILES | JMJD2E inh | BAZ2B inh | PI5P4Ka inh | HP1b binding inh | L3MBTL1 block | JMJD2A Tudor inh
O=C(CSc1nnc(-c2ccncc2)o1)Nc1ccc(F)c(F)c1 | nt | i | i | i | i | i
COc1ccc(/C=C2\CCCCC2=O)cc1 | nt | nt | i | i | nt | i
COc1cc(/C=C2\C(=O)ON=C2c2ccc(Cl)cc2)ccc1O | nt | nt | i | ? | nt | ?
CCc1ccc2c(c1)NC(c1ccc(OC)cc1)=NC(c1ccncc1)=N2 | nt | ? | nt | ? | nt | 50µM
COc1ccc(-c2[nH]nc3nc(-c4cc(Br)ccc4OC)cc(C(=O)O)c23)cc1 | nt | i | nt | i | nt | i
CCN(CC)CCn1c(NCc2nc3ccccc3n2Cc2ccccc2)nc2ccccc21 | i | ? | nt | i | nt | ?
CN(/N=C\c1ccc(O)c(O)c1)c1nc(-c2ccccc2)cc(-c2ccccc2)n1 | i | 40µM | ? | ? | i | ?
COc1ccccc1N(CC(=O)NCc1ccco1)C(=O)CCC(=O)Nc1ccccn1 | nt | i | i | i | nt | i
